Luc counter: Counterscreen for Luciferase (Kinase-Glo TM) Inhibition; Luciferin 4-monooxygenase (Photuris pensylvanica), Q27757; Potency, µM (series often up to 38.3 µM), for the others: at the top dose activity change, negative = inhibition, hits mostly inhibitors; actives 0.28% (n = 200,000); Kinase-Glo luciferase, ATP luminescence, 8 min; further: on the % scale 0 is the no-effect control and ±100 the full control effect; nearly all actives have a fitted effect of over 60% in size
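Compounds were added to a substrate mix at pH 7.2 (50 mM imidazole, 10 uM ATP, within the enzyme's linear range), followed by Kinase-Glo detection reagent; luminescence was measured after 8 minutes at ambient temperature.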
ELG1 genotoxic: qHTS screen for small molecules that induce genotoxicity in human embryonic kidney (HEK293T) cells expressing luciferase-tagged ELG1 | actives 1.3% (n = 330,000) | Potency, µM (titrated, usually from 46 µM), for inactives: at the top dose activity change, positive = activation, most hits filed as activators | HEK293T ELG1-luciferase reporter, luminescence, 16 h | AID 504466, 2011; further: % of control where 0% means no effect; nearly all actives have a fitted effect of over 60% in size
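Reporter readout depends on ELG1 protein level, which increases with genetic stress. After 16 hr compound exposure at 37 °C, luciferase activity was quantified using ONE-Glo.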
NPC1 prom act: qHTS Assay for NPC1 Promoter Activators. actives 2.4% (n = 320,000). Huh7 NPC1 promoter luciferase reporter, 24 h. AID 485313, 2010. Potency, µM (titrated, usually from 9.22 µM), for the others: at the highest dose activation, actives largely listed as activators; further: % of control where 0% means no effect; nearly all actives have a fitted effect of over 60% in size
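Quantitative HTS used a cell-based reporter: Huh7 cells stably bearing the NPC1 promoter upstream of luciferase were treated with compounds for 24 h, and promoter activation was read as luminescence.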
SMN2 splice up: qHTS Assay for Enhancers of SMN2 Splice Variant Expression; HEK293 SMN2-luciferase splicing reporter, luminescence, 30-36 h; Potency, µM (highest dose often 46.1 µM), without a hit: at the top dose activity change, positive = activation, usual class: activators; actives 2.8% (n = 210,000); further: % of control where 0% means no effect; nearly all actives have a fitted effect of over 55% in size
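HEK293 cells carry an SMN2 […]–luciferase reporter in which exon 7 inclusion puts luciferase in frame. Cells were plated 10-12 h before compound addition, then incubated 30-36 h at 37C. ONE-Glo luminescence was read; sodium butyrate at 4.5 mM final served as control.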
Rab9 prom act: qHTS Assay for Rab9 Promoter Activators; Huh7 Rab9 promoter-luciferase reporter, luminescence, 24 h; AID 485297, 2010; actives 2.8% (n = 320,000); Potency, µM (doses to about 9.22 µM), for the others: top-dose activation, negative = inhibition, actives largely listed as activators; further: % of control where 0% means no effect; nearly all actives have a fitted effect of over 60% in size
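Quantitative HTS format; Huh7 Rab9-luciferase reporter cells (1500/well) receive compound 2 h post-plating, incubate 24 h at 37 °C, then get luciferase reagent for 10 min before luminescence reading.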
FLuc counter: qHTS profiling assay for firefly luciferase inhibitor/activator using purifed enzyme and Km concentrations of substrates (counterscreen for miR-21 project); Luciferin 4-monooxygenase (Photinus pyralis), P08659; purified FLuc, Km substrates, luminescence inhibition; Potency, µM (highest dose often 57.5 µM), inactives show top-dose activity change, negative = inhibition, usual class: inhibitors; actives 6.9% (n = 360,000);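 further: plate controls were vehicle for no effect and reference inhibitor for full effect; nearly all actives have a fitted effect of over 55% in size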
Target sequence (P08659 whole entry, looked up): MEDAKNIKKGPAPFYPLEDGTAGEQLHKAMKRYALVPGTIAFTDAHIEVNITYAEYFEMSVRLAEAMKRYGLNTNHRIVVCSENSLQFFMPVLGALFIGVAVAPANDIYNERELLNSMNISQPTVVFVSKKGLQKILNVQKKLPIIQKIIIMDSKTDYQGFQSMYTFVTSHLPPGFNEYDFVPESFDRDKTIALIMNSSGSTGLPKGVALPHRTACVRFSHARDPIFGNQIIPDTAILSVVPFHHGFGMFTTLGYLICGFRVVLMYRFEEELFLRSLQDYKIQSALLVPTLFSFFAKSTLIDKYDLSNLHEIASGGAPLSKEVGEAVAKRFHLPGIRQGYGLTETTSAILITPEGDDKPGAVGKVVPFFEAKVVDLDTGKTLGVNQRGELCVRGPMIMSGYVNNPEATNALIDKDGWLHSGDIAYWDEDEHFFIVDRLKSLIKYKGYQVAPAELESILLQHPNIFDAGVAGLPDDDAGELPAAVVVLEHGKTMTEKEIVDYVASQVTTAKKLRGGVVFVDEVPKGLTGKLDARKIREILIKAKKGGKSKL
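Purified P. pyralis luciferase, 10 nM final, with Km-level 10 uM D-luciferin and 10 uM ATP in 50 mM Tris acetate pH 7.5, 10 mM Mg acetate, 0.01% Tween-20, 0.05% BSA; 6-point qHTS titration about 60 µM downward; luminescence read.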
* marks the source's active call; other numbers are inactive results; ? = inconclusive; . = no result shown; [ ] = remark or other dose. Sampled rows, rich in hits. Any-hit rate of the full collection: about 7.3%. The call rests on the fitted dose curve; in most records, active means well fitted curve in the direction sought with a large enough effect; inconclusive means small, poorly fitted or top-dose-only effect, or another doubt; inactive means no such curve, though single readings can be large; an effect the other way counts as inactive or inconclusive. Potency means the concentration at half of the fitted maximal effect.

SMILES	Luc counter	ELG1 genotoxic	NPC1 prom act	SMN2 splice up	Rab9 prom act	FLuc counter
COc1ccc(NC(=O)CN(C)C(=O)c2ccc(-c3ccccc3Cl)o2)cc1	.	12%	-1%	.	0%	24µM*
COc1ccc2c(c1OC)C(=O)OC2Nc1ccccn1 (stereo not drawn)	3%	1%	4%	22%	-3%	5%
Cc1cc(=O)[nH]c(N/N=C/c2c[nH]c3ccccc23)n1	.	4%	4%	.	20%	?
CC(=O)c1ccc(NC(=O)c2ccc3snnc3c2)cc1	.	15µM*	4.5µM*	.	4µM*	?
COc1ccc(Cl)cc1NC(=O)CSc1nnc(C)n2c1cc1occc12	.	.	.	.	.	-2%
Cc1ccc(Nc2nnc(-c3ccc(C)c(S(=O)(=O)N4CCN(C)CC4)c3)c3ccccc23)c(C)c1	.	.	.	7%	.	-5%
O=C(c1ccncc1)N1CCC[C@@]2(CCN(c3cccc(-c4ccccc4)c3)C2)C1	1%	.	.	-44%	.	.
COc1cc([N+](=O)[O-])ccc1NC(=S)N1CCOCC1	.	0%	-2%	.	-1%	3%
O=C(Nc1cccnc1Cl)c1cc(-c2ccco2)on1	-5%	16µM*	5%	-8%	?	5.4µM*
Cc1cc(C(=O)CN2C(=O)NC(CC(C)C)C2=O)c(C)n1-c1ccccc1F (stereo not drawn)	6%	?	2.2µM*	25%	1.1µM*	13µM*
CCN1CCN(C(=O)c2cc3c(OC)c(OC)c(OC)cc3[nH]2)CC1	.	4%	0%	.	2%	-7%
O=C(Cc1cccs1)Nc1nnc(SCc2ccc(Br)cc2)s1	1%	3%	-1%	-3%	-1%	17µM*
O=C(COc1cccc([N+](=O)[O-])c1)N/N=C/c1ccco1	-4%	-2%	-14%	2%	-9%	5%
CCOc1cc2sc(N3CCC(C(=O)Nc4ccc(C(C)C)cc4)CC3)nc2cc1Br	.	.	.	14µM*	.	21µM*
COc1ccc(CCNc2nc3cc(OC)c(OC)cc3c3nc(-c4cccnc4)nn23)cc1OC	.	.	.	2%	.	-1%
Cc1ccc(C)c(CN2C(=O)c3ccccc3S(=O)(=O)c3ccc(C(=O)N4CCc5ccccc54)cc32)c1	.	.	.	-3%	.	-4%
C/C(=C\C(=O)c1ccc(C)cc1)Nc1cccc(O)c1	-6%	?	2.8µM*	?	0.63µM*	0.85µM*
c1ccc(-n2ncc3c(N4CCCCC4)ncnc32)cc1	-18%	0.46µM*	0.32µM*	-87%	?	0.27µM*
CCCC/C=C/C(NC(=O)c1cccs1)c1ccccc1 (stereo not drawn)	1%	.	.	-42%	.	.
O=C(Nc1ccc2ccccc2n1)c1ccccc1Cl	.	?	0.71µM*	.	0.56µM*	1.3µM*
Fc1ccc(CNc2nc3ccc(Cl)cc3n3nnnc23)cc1	.	.	.	11%	.	0%
CC(C)CN1C(=O)c2ccc(C(=O)Nc3ccc(O)cc3C(=O)O)cc2C1=O	.	-2%	-3%	.	12%	6µM*
COc1ccc2c(c1)c1c(c(=O)n(-c3ccc(C)cc3)c(=O)n1CC(=O)Nc1cc(C)ccc1C)n2C	.	.	.	.	.	-5%
O=C(COc1ccc(Cl)cc1Cl)NN=C1CCCCC1	3%	1%	0%	-18%	-7%	7.6µM*
COc1cc([N+](=O)[O-])ccc1NC(=O)Nc1ccc2c(c1)OCCO2	1%	3%	5%	8%	?	6.7µM*
SMILES	Luc counter	ELG1 genotoxic	NPC1 prom act	SMN2 splice up	Rab9 prom act	FLuc counter
CCOC(=O)c1cccc(NC(=O)N2CC(CC)Sc3ccccc32)c1 (stereo not drawn)	.	.	.	.	.	0%
CC(C)C(=O)Nc1cccc(-c2nc3ccccc3o2)c1	1%	?	-1%	15%	3%	-13%
O=C(NCc1ccccc1)c1cccc(NC(=O)c2ccco2)c1	0%	3%	6%	-30%	-5%	-17%
CCN(Cc1ccncc1)C(=O)CCc1nnc(CCC2CCCCC2)o1	-2%	0%	3%	.	9%	-11%
O=c1oc(Nc2ccccc2Cl)nc2ccccc12	-2%	21µM*	3.5µM*	?	?	15µM*
Cc1c(C(=O)Oc2cc(N)n(S(C)(=O)=O)n2)cccc1[N+](=O)[O-]	0%	0%	1%	0%	3%	21µM*
Clc1ccc(-c2cn3cccnc3n2)cc1	-8%	16µM*	27%	-5%	?	11µM*
CC(C)(C)C(=O)Cn1ncc(N2CCOCC2)c(Br)c1=O	3%	9%	7%	7%	26%	-2%
COc1ccc(OC)c(S(=O)(=O)N2Cc3ccccc3CC2C(=O)Nc2nccs2)c1 (stereo not drawn)	6%	14%	3%	35µM*	?	3%[2.3 µM]
O=C(Nc1nc2cc3c(cc2s1)OCCO3)c1cccc(N2C(=O)CCC2=O)c1	.	9%	?	.	?	0.76µM*
O=C(Nc1ccccc1)Nc1ccc(F)cc1F	-6%	?	?	?	4.5µM*	12µM*
CCOC(=O)c1c(C)oc2ncnc(Nc3ccc(CC)cc3)c12	.	.	.	-1%	.	-1%
CCOC(=O)c1cnc(NCc2ccccc2)nc1C	1%	15µM*	25%	10%	?	?
CCN(CC)c1ccc(NS(=O)(=O)c2cc(-c3onc(C)c3C)ccc2OC)c(C)c1	.	.	.	.	.	1%
O=C(/C=C/c1cn(-c2ccccc2)nc1-c1ccccc1)Nc1ccc(C(=O)O)cc1	.	4%	24%	.	?	0.85µM*
Cc1cc(C)n(CCc2nc3c4ccccc4nc(N4CCN(c5ccccc5F)CC4)n3n2)n1	.	.	.	1%	.	-1%
CC(C)OCCCNC(=O)C(=O)Nc1ccc2nc3n(c(=O)c2c1)CCCCC3	.	.	.	6%	.	5%
CCCCNc1c(-c2ccc(SC(C)CC)c(OC)c2)nc2ccc(C)cn12 (stereo not drawn)	.	-6%	0%	.	-1%	8.5µM*
Nc1ccccc1N=Nc1ccccc1N	.	?	1.6µM*	.	1.6µM*	5.4µM*
Cc1ccc(N2C(=O)c3n[nH]c(C)c3C2c2ccc(Cl)cc2)cc1 (stereo not drawn)	.	.	.	?	.	9.5µM*
C=CCSc1nnc(-c2cccc3ccccc23)o1	.	0%	.	.	.	.

Compound activity as filed in PubChem.
